± gives the standard deviation of the averaged measurements. Over roughly 25,000 sequences, “ln(normalized median fluorescence intensity)” has its median near 8.6; the highest 2% begin near 10. What follows is part of a selection rich in the highest values, with near analogues and random picks from the rest.
Test system: PfAP2-EXP AP2 domain (GST-tagged)
Assay: gcPBM binding intensity (ln(normalized median fluorescence intensity)); higher = stronger DNA binding
In short: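 An Agilent 4 × 180k array of primer-extended double-stranded 36-bp intergenic genomic probes, with negative controls, was incubated for 1 h with GST-tagged P. falciparum DNA-binding domains expressed in E. coli. Alexa488 anti-GST antibody detected bound protein, scanned at 488 nm. Binding intensity is the highest Masliner-normalised natural-log median intensity across replicate spots of either probe orientation.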

Sequence | gcPBM binding intensity (ln)
AATAAGTTATTATTTTGTACACATAAATAATACGTT [XGTACX_site814] | 8.32 ± 0.3
GTAATTTTTTTCTATACACACATATATATAATATAT [CACACA_site2655] | 8.74 ± 0.32
TATATTATATTTTTATGTACATATATGTTTTTTTTT [XGTACX_site8239] | 8.52 ± 0.092
TATTTATTGTGATACTTATATTATTTTATGATTAAA [CACACA_negctrl_site901] | 8.27 ± 0.37
ATATATTTTTACCATACACACATATAACAAATATAT [CACACA_site7706] | 8.75 ± 0.44
CATAAAATTGTGAAGTGTACATATTTTTAAATATAA [XGTACX_site8986] | 8.63 ± 0.28
TTTTTTTTTGGGGGTGCATGCAAGACATATATTTAA [TGCATGCA_site228] | 10.43 ± 0.028
AATACGTTTATATATTGTACGTTATATATATATATA [XGTACX_site7452] | 9.91 ± 0.33
CTGTATTCATAATTCACACAAATGGTTTATATGAAT [CACACA_site4315] | 8.5 ± 0.31
TGCAATTGTAAAGGCGCACACATATATATATATATA [CACACA_site4894] | 10.1 ± 0.34
TATATATATATAAGCACACAAACAAAAAAAATTATA [CACACA_site3897] | 9.74 ± 0.27
ATTTAGTATTCGAAACGTACACATATATATATATAT [XGTACX_site3910] | 10.2 ± 0.4
CATAAAATATAAAACACACACACATATATATATATA [CACACA_site223] | 10.2 ± 0.44
GAAGGAATATACAATTGTACTTGGCAAAAAAAAAAA [XGTACX_site1884] | 8.74 ± 0.67
TAGTACACACAAAATACATGCGGGGTTTAATATTTA [TGCATGCA_site576] | 8.78 ± 0.45
TATATATATATATAAACACACATAAATATAAATATA [CACACA_site1121] | 10 ± 0.37
CCAACATATATTATCACACACATATATATATATATA [CACACA_site2016] | 10.2 ± 0.22
TATATTAAATATTACACACATACATTTAGTGTCAAA [CACACA_site1990] | 8.35 ± 0.37
AATGTAAAATATAAATGTACATATATATATATATAT [XGTACX_site5071] | 10.2 ± 0.24
TCATATCTTTTGAGCACACATATATATATATAAAGG [CACACA_site3338] | 8.71 ± 0.34
AAAACAAAATAGGGAACACACACATGTCAATATATA [CACACA_site8834] | 8.88 ± 0.41
ATATATATATATATATGTACACATATATTTCTTTTC [XGTACX_site3443] | 10 ± 0.47
ATCTGACAAAAGTGTACACATATATATATATATATA [CACACA_site4814] | 10.2 ± 0.61

Sequence | gcPBM binding intensity (ln)
ACAAAAAAATAAAATATATATATATATATAATATAT [CACACA_negctrl_site805] | 8.58 ± 0.16
TATATAGTTTATATTTGTACATATAGACATTTATAA [XGTACX_site6414] | 8.23 ± 0.3
TTTTGTTCTAATATGGGAACATAAATATTAAATATA [CACACA_negctrl_site1787] | 8.22 ± 0.45
AGTAGCATATTCTATTGTACATATATATATATATAT [XGTACX_site2980] | 10.2 ± 0.56
TCAACAAAATTGAAGGAACACACATACATATATATA [CACACA_site7940] | 8.87 ± 0.23
ATACTTTTATTTTTGGTGCATATATCATGTAGACGT | 9.025 ± 0.035
AAAAAAAAAAAACATACACACATACATACATATATA [CACACA_site8222] | 8.48 ± 0.4
AAATGGAGTTAATATTGTACATATATATATATATAT [XGTACX_site5452] | 10.3 ± 0.18
CATACATACAGACACACACACATATATATATATATA [CACACA_site2920] | 10.1 ± 0.35
TTATGGTTATACATATGTACATATATATATATATAT [XGTACX_site1494] | 10.3 ± 0.2
GTATATAATTATATATGTACTAAATAAATATTTTTA [XGTACX_site6062] | 8.29 ± 0.39
AAAAAAAAAAAAAATACACACATATATAAATAAATA [CACACA_site6459] | 8.31 ± 0.45
ATATATATATATATATGTACATATGTTTGTTTCCGC [XGTACX_site5167] | 10.3 ± 0.21
TACACCCACCCACATACACACACATACACATATATA [CACACA_site8503] | 9.33 ± 0.71
AACATATTTTTAAATACACACACATAAAAAAAAAAA [CACACA_site8279] | 8.59 ± 0.5
ATCTTTCAATAATTCACACATATATATATATATATA [CACACA_site4598] | 10.2 ± 0.28
AAAATATTTATTTTTTGTACACATAAAAACGCACTT [XGTACX_site4132] | 8.62 ± 0.11
ACCATACATACATACACACACACACCCATATATATA [CACACA_site2917] | 8.94 ± 0.45
GTTGCAATTAACACTAGTACATATAAGTAGTTTATT [XGTACX_site2063] | 8.72 ± 0.18
TTCAAATATAAATACACACACATAGCTACAAAATAA [CACACA_site4172] | 8.95 ± 0.42
TTTTGAAGCTTTAAAACATATATATATATATATATA [CACACA_negctrl_site184] | 10.3 ± 0.4
TTTTTTTTTTTTTTTTGTACGTAAAAAAATATATAC [XGTACX_site1290] | 8.36 ± 0.22
TGTTTATGTATCAATTGTACAAAAAAAAAAAAAAAA [XGTACX_site1590] | 8.26 ± 0.46

Sequence | gcPBM binding intensity (ln)
TACACAAGCGGACACACACACATATATATATATATA [CACACA_site4832] | 10.3 ± 0.13
TGCATATACGCAAGCACACATATATATATATATATA [CACACA_site1069] | 10.2 ± 0.51
ATATTCATATATTTACGTACATACATTTATATATTT [XGTACX_site7644] | 8.85 ± 0.37
AAAAAAAAAAAAAAATGTACATATATATAAATAAAA [XGTACX_site5574] | 8.51 ± 0.45
ATTTAAAAAATATATTGTACATATTTTATTATGTTT [XGTACX_site2984] | 8.29 ± 0.35
ATATATATTATGTGTGTGCACTTTTGTTATTATTAT | 9 ± 0.33
AATATATACATATATTGTACATATAGTTTCTTGCAT [XGTACX_site7871] | 8.61 ± 0.33
TTTTTTTTTTTGGTTACACACATTTGTATATTCTCA [CACACA_site134] | 8.69 ± 0.49
ATTTTATTTTTTCACACACACATATATATATATATA [CACACA_site3334] | 10.2 ± 0.32
ATTCATTTTTTGGGGGGTACACCCTTTTAAACATTT [XGTACX_site4797] | 10.3 ± 0.48
AAAATTAATTATTACAAAAATGAAAAGACATATTTT [GTGCAC_negctrl_site735] | 8.23 ± 0.38
TAAAAATATTTTCATTGTACATATATATAAATATAT [XGTACX_site1123] | 8.4 ± 0.33
TTATTCTAAAAATATACACACAACAACAAACAAACA [CACACA_site1543] | 9.04 ± 0.39
ATATATATATATATATGTACATATATTTATTTATTG [XGTACX_site6267] | 10.2 ± 0.3
AAAAAAAAAAAAAATACACACATATATATATATATA [CACACA_site85] | 10.1 ± 0.34
TTCTTTGTTTTTTTTTTTTTTTTAAAAGATAATATT [XGTACX_negctrl_site381] | 8.43 ± 0.25
TGATGAAAATTTTTCTGTACAAAAAGTATGAAGGTA [XGTACX_site8901] | 8.88 ± 0.38
AATAAATAAAGAAGTACACACATATATATATATATA [CACACA_site4314] | 10.1 ± 0.41
ATATATATATATATGTGTACATATATTAAGATATAT [XGTACX_site1065] | 10 ± 0.3
GTGAAATGGAAAAAAAGTACAGATTACATAAGTATT [XGTACX_site6355] | 8.64 ± 0.42
GTACACATATAGTAATAATTTTATTATATTTTTTTG [CACACA_negctrl_site843] | 8.46 ± 0.3
AAAAATATTATAAGCACACATATATATATATATATA [CACACA_site2458] | 10.3 ± 0.28
TTTTTTTTTTACTTCACACATATACATTTATATTTA [CACACA_site4385] | 8.7 ± 0.44

Sequence | gcPBM binding intensity (ln)
AAATATACATACATATGTACATATATATATATATAT [XGTACX_site8202] | 10.1 ± 0.45
CAATTCAATATATATACACACACACTATTAATAATT [CACACA_site9256] | 8.52 ± 0.41
AAACAAAAAAAATAAGCACACATATATATATATATA [CACACA_site8173] | 10.1 ± 0.26
AAAAAAAAAAAACACACACACACACTAATATATAAA [CACACA_site8302] | 8.47 ± 0.56
TACAATATAAAATACACACGCACACCGAAAAAAAAA [CACACA_site5865] | 8.53 ± 0.4
TAAAGTTTTTTTTTAACACACACATAATAAAATAAA [CACACA_site8042] | 8.46 ± 0.51
CCACTGTATGAATGCACACATTCATAGAATTGCTAT [CACACA_site2676] | 8.79 ± 0.28
TATTATTTTTCATATGCATGCAAAAATAAAAAAATA [TGCATGCA_site350] | 9.63 ± 0.35
ATAAAAAAAGATGAACGTACATATATTTTAAAAATC [XGTACX_site5950] | 8.7 ± 0.45
GGATATAACAAACACACACACACATATATATATATT [CACACA_site4141] | 8.59 ± 0.19
CCATAAAAAGGATACACACACACACGCACATATATA [CACACA_site6550] | 8.73 ± 0.5
TATAAATATACACCCACACACATATATATATATATA [CACACA_site3745] | 10.2 ± 0.4
ACAAATAAATATATATGTACATATATTTTTTTATTT [XGTACX_site2989] | 8.56 ± 0.37
TATATATTAAAAATAGTGCAAAATAATATATATATA [GTGCAC_site9716] | 9.845 ± 0.049
TAATTGTAGACATGCACACACAAATATTATATATGT [CACACA_site845] | 8.72 ± 0.45
ATCTTTTCATATTGCTGTACAAATTATTTTCATTCG [XGTACX_site492] | 9.05 ± 0.45
AAATTATAATTAGGAACACACATATATATATATATA [CACACA_site3098] | 10.1 ± 0.33
AAATATATATATATATGTACACACACACATATAAAT [XGTACX_site847] | 8.5 ± 0.3
ACATACACATATACATGTACATATATATATATATAT [XGTACX_site5082] | 10.2 ± 0.2
CATATTATTATTTTGGTGCATACTTATATATATTTT | 8.75 ± 0.31
